PBM binding z-score data for 39 sequences are collected here from the supplement of paper PMC6555819.

One test deals with PPARg:RXRa 90nM:30nM, anti-RXR (NR concentration 90 nM, RXRa partner concentration 30 nM). Put plainly: PBM binding z-score (relative to random genomic background probes); higher = stronger binding; sequences stand for … in GC…GCGATTGACAGCGTAGAATGAAGG
In outline: (§1)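 Binding z-scores take random background probes as their reference. They come from custom Agilent 4×180K protein-binding microarrays incubated 1 h with ligand-free nuclear receptor dimers, with antibodies against each partner (one per run) detecting binding. Scanned fluorescence was regression-normalized.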
AGTCAAAGTTCATCCAGGTAACGTAAGATATGCT gave a PBM binding z-score of 5.54.
Sequence CTCGAAAGGTCGGTTGAGGTGAGTAGACGGATAA registered a PBM binding z-score of 0.586.
CCTTACGGGTCACGAGGTTATAGGACGACGAGCG registered a PBM binding z-score of 5.65.
With ATCGAAAGGTCGACGAGGTGACTATACACCGTTT, the PBM binding z-score worked out at 2.33.
In turn, AGAATGAGGTTACGAAAGATCAGGGAAACGCTTG came in with a PBM binding z-score of 2.02.
Same read-out and setting: with TCTGCTAGGTTAACGATGGTCAGCTAATCTGCTA the figure was 1.06; with ATCGAAAGGTCGACGAGGTGAGTATTCACCGTTT, 1.94.
For ATATGTAGGTAAGCTGGGGTCATTCAGACTAGGC, the PBM binding z-score came out at 3.77.
CATACAGGGTCAGCTAGCCCAGAGTAGGGACGGC: the PBM binding z-score was 1.8.
ATCGAAAGATCGAGGTGAGTATAGAGAAAGGGAA: the PBM binding z-score amounted to 0.418.
TCTATTAGTTAAAGGGCAACCGACGAGTCCGTTT: the PBM binding z-score came out at 3.45.
The sequence CCTATTATTTGACCATAAGGGCAACCGAAGCTCG returned a PBM binding z-score of 0.461.
AATACACGGTCATCGTAGGCCAGAGTACGCACAG came in with a PBM binding z-score of 0.546.
In turn, CGTCCAAGGGCAAAGGTCAGTGAAGAGATGACGG came in with a PBM binding z-score of 7.34.
CCTTACGGGTCACAAGGTTATAGCACGACGAGCG came in with a PBM binding z-score of 4.65.
Turning to GCGACTGGGGCATCAGCAGGTTCCCATAACTTAA, the PBM binding z-score is -0.176.
The same measure, in the same setting: under AGAACGAGGGCACGCTGAGTTTATAGCAGAGTAG stands 1.43.
On the same count and under the same terms, with GATACAGGGTCAAGGCCAGATTACGCGTATTGAT the figure was 4.09; with ATACCAAGGTGAACGTGAGGTCGTTGATACTAAC, 1.48.
For the sequence CCTGCTAGGTCTTGGTCAGCTAATCTACAGTATG, the PBM binding z-score is -0.872.
Still for that read-out and setting: under GCTTGTAGATCAAGGTTACGAAAGACTAAGCTAA stands 1.13; under CCTGCTAGGTCATGGTCAGCTACTCTACAGTATG, 1.67; under TCGAGTAGGTTACCAATGGGGCAGTCAGCTTTCT, 0.984.
GGAACGAGGGAAAAGTTGATAGCATCTGTCGACG gave a PBM binding z-score of 3.49.
Sequence ATATGTAGGTTATCGGGTCATTCCGTTTGCGCAT gave a PBM binding z-score of 5.6.
Still for that read-out and setting: with AGAATGAGGTTCCCAAAGATCAGGGAAACGCTTG the figure was 0.0809.
CCTACTGGGCCAAGGTCATTGATCAGTCAAAGCA displayed a PBM binding z-score of 3.81.
The sequence ATCTCTAGGTAAAAAGTTCAGTGAAAGAGAGGAC displayed a PBM binding z-score of 3.68.
Same read-out and setting: under CCTTACGGGTCACTCCAGATTATAGCATCGGAGT stands 2.35; under AGTCAAAGTTCATCTAGGCAACGTAAGATATGCT, 5.44; under TAGCCTAGGTCAGTCAGGGGCCAGTATAGAAAGC, 0.829.
Sequence CCGACTGGGGCAGAAAGGTTACCACACCATCCGG displayed a PBM binding z-score of 2.13.
Take ATATGTAGGTTACATCTGGGTCATTCAGGCTATG: the PBM binding z-score was determined as 3.88.
The same measure, in the same setting: with TCAGACAGATGAAGGTAACTCAGGTACGCAGTCG the figure was 3.3; with CTCGAAAGGTCGGTTAAGGTGAGTATACGGATAA, 0.943; with TCGAGTAGGTTAGGGGCATTCTGAATGGCGTCGA, 1.41.
Sequence GATACAGGGTCAAGGCCGGAGTACGCGTATTGAT displayed a PBM binding z-score of 3.85.
As for GCTGCTAGGTCAACTGATGGTCAGTTAAAGCTCG, the PBM binding z-score was determined as 2.06.
ACTAGCAGGCCAAGTTTGGGCCACTCAAACAAAG: the PBM binding z-score is -0.814.

A further test relates to PPARg:RXRa DBDmut IVT, anti-RXR (DBD mutation: RXRa K156A/R161A, NR concentration 270 nM, RXRa partner concentration 90 nM). The description is as above. In outline:
as §1
In turn, AGTCAAAGTTCATCCAGGTAACGTAAGATATGCT displayed a PBM binding z-score of 0.286.
Turning to CTCGAAAGGTCGGTTGAGGTGAGTAGACGGATAA, the PBM binding z-score is -0.178.
In turn, CCTTACGGGTCACGAGGTTATAGGACGACGAGCG came in with a PBM binding z-score of 4.3.
In the case of ATCGAAAGGTCGACGAGGTGACTATACACCGTTT, the PBM binding z-score was found to be 1.03.
The same measure, in the same setting: under AGAATGAGGTTACGAAAGATCAGGGAAACGCTTG stands 4.25; under TCTGCTAGGTTAACGATGGTCAGCTAATCTGCTA, 2.11; under ATCGAAAGGTCGACGAGGTGAGTATTCACCGTTT, 0.554.
Same read-out and setting: under ATATGTAGGTAAGCTGGGGTCATTCAGACTAGGC stands 6.08.
Turning to CATACAGGGTCAGCTAGCCCAGAGTAGGGACGGC, the PBM binding z-score was 0.792.
For the sequence ATCGAAAGATCGAGGTGAGTATAGAGAAAGGGAA, the PBM binding z-score is -0.0862.
TCTATTAGTTAAAGGGCAACCGACGAGTCCGTTT yielded a PBM binding z-score of 2.36.
In turn, CCTATTATTTGACCATAAGGGCAACCGAAGCTCG came in with a PBM binding z-score of 0.801.
Consider AATACACGGTCATCGTAGGCCAGAGTACGCACAG, for which the PBM binding z-score amounted to 0.462.
Same read-out and setting: under CGTCCAAGGGCAAAGGTCAGTGAAGAGATGACGG stands 1.01; under CCTTACGGGTCACAAGGTTATAGCACGACGAGCG, 3.76; under GCGACTGGGGCATCAGCAGGTTCCCATAACTTAA, 3.91.
In turn, AGAACGAGGGCACGCTGAGTTTATAGCAGAGTAG registered a PBM binding z-score of 4.28.
Still for that read-out and setting: with GATACAGGGTCAAGGCCAGATTACGCGTATTGAT the figure was 2.74; with ATACCAAGGTGAACGTGAGGTCGTTGATACTAAC, 2.44; with CCTGCTAGGTCTTGGTCAGCTAATCTACAGTATG, 0.846.
On to GCTTGTAGATCAAGGTTACGAAAGACTAAGCTAA, for which the PBM binding z-score worked out at 1.65.
The same measure, in the same setting: with CCTGCTAGGTCATGGTCAGCTACTCTACAGTATG the figure was 4.23; with TCGAGTAGGTTACCAATGGGGCAGTCAGCTTTCT, 3.11.
Regarding GGAACGAGGGAAAAGTTGATAGCATCTGTCGACG, the PBM binding z-score was -0.174.
Turning to ATATGTAGGTTATCGGGTCATTCCGTTTGCGCAT, the PBM binding z-score came out at 7.56.
Turning to AGAATGAGGTTCCCAAAGATCAGGGAAACGCTTG, the PBM binding z-score was 0.186.
Still for that read-out and setting: under CCTACTGGGCCAAGGTCATTGATCAGTCAAAGCA stands 3.5; under ATCTCTAGGTAAAAAGTTCAGTGAAAGAGAGGAC, 1.79.
The sequence CCTTACGGGTCACTCCAGATTATAGCATCGGAGT showed a PBM binding z-score of 2.52.
Sequence AGTCAAAGTTCATCTAGGCAACGTAAGATATGCT showed a PBM binding z-score of 0.192.
Regarding TAGCCTAGGTCAGTCAGGGGCCAGTATAGAAAGC, the PBM binding z-score stood at 0.759.
CCGACTGGGGCAGAAAGGTTACCACACCATCCGG showed a PBM binding z-score of 1.83.
ATATGTAGGTTACATCTGGGTCATTCAGGCTATG registered a PBM binding z-score of 7.49.
Still for that read-out and setting: under TCAGACAGATGAAGGTAACTCAGGTACGCAGTCG stands 2.29.
Turning to CTCGAAAGGTCGGTTAAGGTGAGTATACGGATAA, the PBM binding z-score came to 0.549.
TCGAGTAGGTTAGGGGCATTCTGAATGGCGTCGA: the PBM binding z-score worked out at 2.23.
On the same count and under the same terms, under GATACAGGGTCAAGGCCGGAGTACGCGTATTGAT stands 2.69; under GCTGCTAGGTCAACTGATGGTCAGTTAAAGCTCG, 4.66; under ACTAGCAGGCCAAGTTTGGGCCACTCAAACAAAG, 0.654.
